High-throughput results from PubChem BioAssay.
MCL1-BIM inh: inhibitors of human MCL1 binding to BIM-BH3 peptide | Q07820 | 0.68% of 320,000 active | inhibition, % at 10.9 µM | GST-MCL1 / FITC-Bim-BH3 fluorescence polarization | AID 2057;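 active = inhibition above the mean inhibition of all tested compounds plus 3 SD, set per campaign, cut at about 40% in these data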;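 also: 0% = DMSO wells and 100% = unlabeled Bim-BH3 peptide control; higher means more loss of mP so more displacement of Bim peptide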
Target sequence (Q07820 whole entry, looked up): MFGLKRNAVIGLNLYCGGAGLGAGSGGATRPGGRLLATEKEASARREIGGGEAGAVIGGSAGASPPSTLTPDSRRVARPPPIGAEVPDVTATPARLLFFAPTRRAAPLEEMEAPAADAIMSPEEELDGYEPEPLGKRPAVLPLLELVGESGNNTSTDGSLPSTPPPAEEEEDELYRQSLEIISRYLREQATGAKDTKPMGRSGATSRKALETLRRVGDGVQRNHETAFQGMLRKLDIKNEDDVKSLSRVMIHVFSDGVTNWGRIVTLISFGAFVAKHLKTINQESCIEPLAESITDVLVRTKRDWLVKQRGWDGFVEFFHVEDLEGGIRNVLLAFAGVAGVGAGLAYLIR
Mcl1-Noxa inh: Mcl-1/Noxa interaction inhibition. Q07820. TR-FRET Mcl-1/Noxa peptide binding, 2 h. inhibition, % at 21.7 µM. 1.5% of 220,000 active;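 active = compounds that cut the protein-peptide binding signal by more than 50% relative to plate controls in a single-dose test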;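 also: His-tagged Mcl-1 with rhodamine Noxa BH3 peptide and terbium anti-His antibody; 0% = Mcl-1 plus Noxa peptide wells and 100% = peptide-only wells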
BCLXL inh: Bcl-xL (human) inhibition; Q07817; GST-Bcl-xL / FITC-Bim BH3 peptide fluorescence polarization; inhibition, % at 10.9 µM; 0.7% of 320,000 active;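 active = inhibition above the mean of all tested compounds plus 3 SD, cutoff set per campaign, cut at about 30% in these data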;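 also: 0% = DMSO wells and 100% = unlabeled Bim-BH3 peptide competitor; inhibitors lower millipolarization by displacing the labeled peptide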
Target sequence (Q07817 whole entry, looked up): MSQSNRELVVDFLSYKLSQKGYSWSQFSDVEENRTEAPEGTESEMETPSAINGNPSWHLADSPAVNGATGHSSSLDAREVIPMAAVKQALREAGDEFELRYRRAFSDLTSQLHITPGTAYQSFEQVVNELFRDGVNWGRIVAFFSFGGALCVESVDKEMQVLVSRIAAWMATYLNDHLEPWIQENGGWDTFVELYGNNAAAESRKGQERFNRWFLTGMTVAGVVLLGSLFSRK
GLD-1 RNA inh: GLD-1-TGE RNA interaction inhibition (C. elegans) | 0.44% of 320,000 active | inhibition, % at 5.96 µM | Q17339 | purified GLD-1 + fluorescein TGE RNA, fluorescence polarization | AID 2280;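 active = percent inhibition above a per-plate cutoff, the plate mean of test compounds plus 3 SD, cut at about 30% in these data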;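 also: 0% = DMSO wells with GLD-1 and probe and 100% = wells lacking GLD-1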
Mcl-1 Bim block: human Bim-Mcl-1 interaction inhibition. Q07820. Bead-based flow cytometry, Bim peptide-Mcl-1 binding. inhibition, % at 10 µM. 0.1% of 190,000 active. AID 1009; in the data active = inhibition above about 40%;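 also: 0% = no compound tracer wells and 100% = peptide blocker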
Mcl1 Bid PPI: Mcl-1/Bid interaction inhibition | Q07820 | TR-FRET Mcl-1/Bid-Dy647 peptide binding, 1536-well | inhibition, % at 21.7 µM | 0.97% of 220,000 active | AID 1021;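 active = compounds that cut the binding signal by more than half at the single screening dose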;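 also: His-tagged Mcl-1 with europium anti-His antibody binding Bid BH3 peptide; 0% = Mcl-1 plus peptide wells and 100% = peptide-only wells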
* = called active by the depositor. This is a sample that favours compounds with a hit; in the whole collection about 2.3% have one here.

For COc1ccc2[nH]c3c4c(ccc3c2c1)C(=O)C=CC4=O the results were Mcl1-Noxa inh 98* and Mcl1 Bid PPI 82*.
For COc1ccc(-c2nnc(Nc3nc4c(OC)cccc4s3)o2)c(OC)c1 the results were MCL1-BIM inh 8, Mcl1-Noxa inh -6, BCLXL inh 5, GLD-1 RNA inh 4, Mcl-1 Bim block -1 and Mcl1 Bid PPI -74.
`COc1cc(/C=C/C(=O)O)ccc1O` gave MCL1-BIM inh 0, BCLXL inh 4 and GLD-1 RNA inh 1.
`CC(=O)N(C)c1ccc(NS(=O)(=O)c2cc(Cl)ccc2Cl)cc1` gave MCL1-BIM inh -7, Mcl1-Noxa inh -4, BCLXL inh 1, GLD-1 RNA inh 3, Mcl-1 Bim block 0 and Mcl1 Bid PPI -1.
For O=[N+]([O-])c1ccc(O)c2cccnc12 the results were MCL1-BIM inh 48*, Mcl1-Noxa inh 25, BCLXL inh 44*, GLD-1 RNA inh 13, Mcl-1 Bim block -1 and Mcl1 Bid PPI -38.
`COc1ccc2cc3c(N)nn(C(=O)c4ccccc4[N+](=O)[O-])c3nc2c1` gave MCL1-BIM inh 4, Mcl1-Noxa inh 27, BCLXL inh 8, GLD-1 RNA inh 6, Mcl-1 Bim block 0 and Mcl1 Bid PPI -5.
O=C(CC1C(=O)NCCN1Cc1ccccc1C(F)(F)F)NCCN1CCOCC1 (stereo not drawn) was read as MCL1-BIM inh 9, BCLXL inh 16 and GLD-1 RNA inh 11.
Screening CC(=O)Nc1sc(N/N=C\c2ccccc2Cl)nc1-c1cccs1 returned MCL1-BIM inh 9, Mcl1-Noxa inh 61*, BCLXL inh 9, GLD-1 RNA inh 6, Mcl-1 Bim block -2 and Mcl1 Bid PPI 7.
Cc1ccc(OCc2cc(C(=O)N3CCC(C(O)C(C)C)CC3)no2)cc1C (stereo not drawn) was read as MCL1-BIM inh 0, BCLXL inh -2 and GLD-1 RNA inh 1.
CCCC(=O)Nc1nnc(-c2cccc(OCC)c2)s1 was read as MCL1-BIM inh 5, Mcl1-Noxa inh 6, BCLXL inh -1, GLD-1 RNA inh 5, Mcl-1 Bim block -2 and Mcl1 Bid PPI 86*.
Screening CCOc1ccc2nc(SCC(=O)N3c4ccccc4Sc4ccccc43)c(C#N)cc2c1 returned MCL1-BIM inh 1, Mcl1-Noxa inh -196, BCLXL inh 55*, GLD-1 RNA inh 48*, Mcl-1 Bim block 42* and Mcl1 Bid PPI -120.
O=[N+]([O-])c1ccc(Cl)c2cccnc12 was read as MCL1-BIM inh -2, Mcl1-Noxa inh -6, BCLXL inh 0, GLD-1 RNA inh 1, Mcl-1 Bim block -2 and Mcl1 Bid PPI -8.
`COc1ccc(C(=O)N2CCN(Cc3ccccc3C)CC2)cc1OC` gave MCL1-BIM inh 1, Mcl1-Noxa inh 12, BCLXL inh 4, GLD-1 RNA inh 5, Mcl-1 Bim block 0 and Mcl1 Bid PPI 75*.
Screening COC(=O)c1ccc(-c2ccc(C(c3c(C)[nH][nH]c3=O)c3c(C)[nH][nH]c3=O)o2)cc1 returned MCL1-BIM inh 4, Mcl1-Noxa inh 68*, BCLXL inh 3, GLD-1 RNA inh -6, Mcl-1 Bim block 6 and Mcl1 Bid PPI -74.
CC1(C)CC(=O)C=C(NNC(=O)c2cccnc2)C1 was read as MCL1-BIM inh 17, Mcl1-Noxa inh -13, BCLXL inh 19, GLD-1 RNA inh 81* and Mcl1 Bid PPI -36.
O=C(c1ccco1)N1CCN(Cc2nc3ccccc3[nH]2)CC1 was read as GLD-1 RNA inh 2.
O=C(Nc1ccc(F)cc1)c1nc[nH]c1C(=O)Nc1ccc([N+](=O)[O-])cc1 was read as MCL1-BIM inh 4, Mcl1-Noxa inh 62*, BCLXL inh 8, GLD-1 RNA inh -5, Mcl-1 Bim block -1 and Mcl1 Bid PPI 62*.
`COc1ccc(OC)c(-n2c(=S)[nH]c3cc(C(=O)N4CCN(c5ccccc5)CC4)ccc3c2=O)c1` gave MCL1-BIM inh 6, Mcl1-Noxa inh 8, BCLXL inh 8, GLD-1 RNA inh -4, Mcl-1 Bim block 48* and Mcl1 Bid PPI -61.
O=C(O)c1ccc(N/N=C/c2cn(Cc3ccccc3F)c3ccccc23)cc1 was read as MCL1-BIM inh 5, Mcl1-Noxa inh 59*, BCLXL inh 7, GLD-1 RNA inh 4 and Mcl1 Bid PPI -2.
Screening COc1cc(OC)cc(C(=O)N2CCN(Cc3ccccc3C(F)(F)F)CC2)c1 returned MCL1-BIM inh 10, Mcl1-Noxa inh 39, BCLXL inh 14, GLD-1 RNA inh 4, Mcl-1 Bim block -2 and Mcl1 Bid PPI 67*.
Screening CCOC(=O)CN(c1ccccn1)S(=O)(=O)c1ccc(OC)cc1 returned MCL1-BIM inh 2, Mcl1-Noxa inh 6, BCLXL inh 3, GLD-1 RNA inh -2, Mcl-1 Bim block 0 and Mcl1 Bid PPI 0.
COc1ccccc1N1CCN(/N=C/c2cc(OC)c(O)c(OC)c2)CC1 was read as MCL1-BIM inh 22, Mcl1-Noxa inh 54*, BCLXL inh 25, GLD-1 RNA inh -1, Mcl-1 Bim block -7 and Mcl1 Bid PPI -49.
For CCOC(=O)c1c(C)n(-c2ccc(C)cc2)c2c(C(C(C)=O)C(=O)O)c(Br)c(O)c(O)c12 (stereo not drawn) the results were MCL1-BIM inh 9, Mcl1-Noxa inh 24, BCLXL inh 13, GLD-1 RNA inh 2, Mcl-1 Bim block 0 and Mcl1 Bid PPI -42.
`Cc1cccc(Cn2c(C)nc3c(N)c(C)c(C)cc32)c1` gave MCL1-BIM inh 7, Mcl1-Noxa inh -12, BCLXL inh 6, GLD-1 RNA inh -1, Mcl-1 Bim block 0 and Mcl1 Bid PPI 91*.
CC(C)Cn1c(=O)c(C(=O)Nc2ccccc2S(N)(=O)=O)c(O)c2ccccc21 was read as MCL1-BIM inh 1, Mcl1-Noxa inh 0, BCLXL inh -3, GLD-1 RNA inh 3, Mcl-1 Bim block 2 and Mcl1 Bid PPI -16.
For COc1ccc(CN2CCCC(CNC(=O)c3ccc(F)cc3)C2)c(C)c1C (stereo not drawn) the results were MCL1-BIM inh 2, Mcl1-Noxa inh 5, BCLXL inh 2, GLD-1 RNA inh -6, Mcl-1 Bim block 0 and Mcl1 Bid PPI 1.
`COc1ccc(N2CCN(C(=O)CN3C(=O)NC4(CCCCC4C)C3=O)CC2)cc1` (stereo not drawn) gave GLD-1 RNA inh 1.
For CC(C)c1ccc(C2NC(=O)c3ccccc3O2)cc1 (stereo not drawn) the results were MCL1-BIM inh -1, BCLXL inh 3 and GLD-1 RNA inh 10.
`Cc1ccc(S(=O)(=O)N2CCN(C(=O)c3cccc(-n4cccc4)c3)CC2)cc1` gave MCL1-BIM inh 16, BCLXL inh 8 and GLD-1 RNA inh -5.
